HSF-1 act: HSF-1 activators, primary screen, NIH3T3-HGL cells, MG132 stress, luminescence, single point | NIH3T3-HGL HSF-1 luciferase reporter, 8 h; 100% = twice DMSO control signal | 300,000 compounds, 1.7% hits | activation, % at 9 µM;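 active = mean replicate activation of at least 50% with a set share of replicates each reaching 50%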;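 note: 0% = median of the neutral control wells and 100% = twice that signal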
TLR4-MyD88 BLA: inhibitors of TLR4-MyD88 association in cells, primary screen, cell-based, HeLa CL3-4, BLA complementation, FRET ratio. Toll-like receptor 4 (Homo sapiens) + Myeloid differentiation primary response protein …. HeLa CL3-4 TLR4/MyD88 BLA complementation. inhibition, % at 8.4 µM. 200,000 compounds, 0.18% hits. AID 861, 2007; in the data active = inhibition above about 25%;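 note: 0% = vehicle and 100% = reference inhibitor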
Target sequence (O00206 whole entry, looked up): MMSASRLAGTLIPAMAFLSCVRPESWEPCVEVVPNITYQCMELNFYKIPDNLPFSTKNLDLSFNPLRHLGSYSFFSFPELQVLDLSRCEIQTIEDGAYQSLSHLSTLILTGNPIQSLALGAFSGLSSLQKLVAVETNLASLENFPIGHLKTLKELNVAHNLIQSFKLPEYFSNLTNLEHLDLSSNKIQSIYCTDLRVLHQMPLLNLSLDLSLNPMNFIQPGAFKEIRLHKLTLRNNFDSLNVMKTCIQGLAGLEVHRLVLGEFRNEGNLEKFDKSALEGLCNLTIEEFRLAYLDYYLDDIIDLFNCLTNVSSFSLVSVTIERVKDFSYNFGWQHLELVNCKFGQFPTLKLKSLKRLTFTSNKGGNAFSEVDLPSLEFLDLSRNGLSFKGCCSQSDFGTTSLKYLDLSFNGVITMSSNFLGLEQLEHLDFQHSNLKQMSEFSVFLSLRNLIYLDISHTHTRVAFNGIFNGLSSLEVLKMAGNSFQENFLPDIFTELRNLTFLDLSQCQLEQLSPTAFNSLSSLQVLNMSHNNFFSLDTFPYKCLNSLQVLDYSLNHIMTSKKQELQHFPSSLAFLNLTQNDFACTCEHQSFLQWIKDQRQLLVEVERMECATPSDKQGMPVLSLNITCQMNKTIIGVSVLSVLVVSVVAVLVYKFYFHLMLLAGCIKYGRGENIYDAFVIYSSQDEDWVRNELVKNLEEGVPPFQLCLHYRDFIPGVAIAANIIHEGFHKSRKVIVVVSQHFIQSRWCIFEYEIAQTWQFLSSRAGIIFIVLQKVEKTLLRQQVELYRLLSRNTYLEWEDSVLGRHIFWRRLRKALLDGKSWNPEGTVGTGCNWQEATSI
Target sequence (Q99836 whole entry, looked up): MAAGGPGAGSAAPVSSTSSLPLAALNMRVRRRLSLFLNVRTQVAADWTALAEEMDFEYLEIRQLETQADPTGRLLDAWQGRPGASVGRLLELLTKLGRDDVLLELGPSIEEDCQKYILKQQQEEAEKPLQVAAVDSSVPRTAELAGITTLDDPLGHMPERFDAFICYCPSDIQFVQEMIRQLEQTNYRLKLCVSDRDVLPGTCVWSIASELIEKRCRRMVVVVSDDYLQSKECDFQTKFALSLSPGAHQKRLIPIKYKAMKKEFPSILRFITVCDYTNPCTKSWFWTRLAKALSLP
HSF1 inh: HSF1 inhibitors in luciferase reporter cells, primary screen, cell-based, NIH3T3, luminescence | activity change, negative = inhibition, % at 7.5 µM (by protocol) | 300,000 compounds, 0.77% hits | NIH3T3-HGL HSE-luciferase, MG132-induced, luminescence 8 h; hits give low values;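 active = more than half of replicate wells show activity change below -50%, luminescence cut by over half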;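 note: luciferase reports HSF-1 transcriptional activity via heat shock element; 0% = median of DMSO wells and -100% = zero luminescence signal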
NOD2 RIPK2 PPI: NOD2-RIPK2 binding disruptors in cells, primary screen, fluorescence, CHO cells, BLA complementation. CCF4 ratio. Receptor-interacting serine/threonine-protein kinase 2 (Homo sapiens), O43353. 360,000 compounds, 0.38% hits. inhibition, % at 4.98 µM; in the data active = inhibition above about 21%;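 note: 0% = vehicle only and 100% = reference blocker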
TLR9-MyD88 inh: inhibitors of TLR9-MyD88 association in cells, primary screen, cell-based, CHO, BLA complementation, fluorescence; Toll-like receptor 9 (Homo sapiens) + Myeloid differentiation primary response protein …; CCF4 FRET ratio; inhibition, % at 4.98 µM; 340,000 compounds, 0.21% hits; AID 504734, 2011;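 active = inhibition above the mean over all tested compounds plus 3 SD, cut at about 21% in these data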;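 note: 0% = DMSO only wells and 100% = clavulanate BLA inhibitor control wells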
TLR4 MyD88 cnf: TLR4-MyD88 association inhibitors, retest, confirmation, cell-based, HeLa CL3-4, BLA complementation, FRET ratio; shares compounds with TLR4-MyD88 BLA; CCF4 FRET ratio; inhibition, % at 8.4 µM; 350 compounds, 50% hits; AID 941, 2007;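 active = mean inhibition across three repeat runs above about 25% carried over from the earlier screen, limit read from the data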;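 note: plate controls were DMSO only for no effect and clavulanic acid blocking BLA at full dose for full effect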
BLA inh HeLa: counter-screen for TLR4-MyD88 inhibitors: beta-lactamase reporter inhibitors | shares compounds with TLR4-MyD88 BLA | HeLa BLA reporter, CCF4 FRET ratio | inhibition, % at 8.4 µM | 350 compounds, 63% hits;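 active = mean inhibition over three repeats above about 26% taken from the earlier screen, limit read from the data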;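 note: HeLa cells stably expressing beta-lactamase reporter as counterscreen for TLR4-MyD88 inhibitors; 0% = DMSO and 100% = clavulanic acid full inhibition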
Active calls of the source: *; x = no result given. Shown are actives, neighbours in structure and some others; about 2.4% of the full set was active somewhere.

SMILES	HSF-1 act	TLR4-MyD88 BLA	HSF1 inh	NOD2 RIPK2 PPI	TLR9-MyD88 inh	TLR4 MyD88 cnf	BLA inh HeLa
Cc1ccc(Sc2ccc(NC(=O)CCl)cc2)cc1C	-12	12	-4	0	-4	x	x
CC(C)CNc1ncnc2c1ncn2[C@H]1CN(Cc2ccc(C(=O)O)cc2)C[C@@H](CO)O1	x	x	x	-2	x	x	x
CS(=O)(=O)c1ccc2nc(NC(=O)CN3C(=O)NC4(CCCC4)C3=O)sc2c1	-6	x	0	11	-2	x	x
O=[N+]([O-])c1ccc(N/N=C/c2c[nH]c3ccccc23)c(S(=O)(=O)Nc2ccc(Cl)cc2)c1	8	57*	2	-4	3	43*	65*
N#Cc1sc2nc(-c3cccs3)cc(-c3ccccc3)c2c1N	13	46*	6	8	6	48*	82*
COCCn1c(-c2ccc(-c3ccc([N+](=O)[O-])cc3Br)o2)nc2c1c(=O)[nH]c(=O)n2CC(C)C	22	44*	4	15	-2	30*	59*
CC(C)C(=O)Nc1ccc(-c2nc3ncccc3o2)cc1	22	x	0	-11	2	x	x
S=C(Nc1ccc(Cl)cc1)c1nc2ccccc2[nH]1	14	18	-1	2	2	x	x
CC(C)C(=O)Nc1cccc(-c2nc3ccccc3o2)c1	-21	26*	-11	3	-11	-4	-5
Cc1nn(-c2ccccc2)c2c1C(c1ccc(O)c(O)c1)N1C(=N2)C(Nc2ccccc2)=Nc2ccccc21 (centres undefined)	1	57*	0	18	13	52*	89*
COc1ccc(C2C=C(c3ccccc3)Nc3nc(NC(C)=O)nn32)cc1 (centres undefined)	-3	36*	9	x	x	31*	56*
CC1CC(=O)c2c(cc3c(-c4c(O)cc(O)c5c(O)c6c(cc45)OC(C)CC6=O)c(O)cc(O)c3c2O)O1 (centres undefined)	-5	42*	-3	23*	18	44*	65*
Cc1cccc(N2C(=O)Cc3ccccc3C2=O)c1	9	x	2	1	3	x	x
Cc1c(N2C(=O)/C(=C\C3CC=CCC3)SC2=S)c(=O)n(-c2ccccc2)n1C (centres undefined)	15	25*	10	1	3	9	-16
Nn1c(SCC(=O)N2CCCC2)nnc1C1CCCCC1	x	x	x	8	-4	x	x
COc1ccc(CCNC(=O)COC(=O)c2cncc(Br)c2)cc1OC	x	x	x	-23	-2	x	x
O=C(CSc1nnc(CNc2cccc(C(F)(F)F)c2)n1Cc1ccco1)NCc1ccco1	-24	26*	-5	-8	-1	1	4
CC(=O)Nc1cccc(-c2csc(Nc3ncccn3)n2)c1	48	-13	33	x	x	x	x
COc1cccc(C(=O)/C=C/Nc2cc(C)ccc2O)c1	-17	27*	5	4	17	13	24
COC(=O)Nc1sc2c(c1C(N)=O)CCCCCC2	-23	26*	-8	-4	2	-12	-8
N[C@@H](Cc1cnc[nH]1)C(=O)Nc1ccc2ccccc2c1	x	x	x	-14	-7	x	x
Cc1ccc(C)c(N(CC(=O)N/N=C/c2ccc(-c3ccc([N+](=O)[O-])cc3)o2)S(=O)(=O)c2ccccc2)c1	3	55*	7	7	3	58*	87*
Cc1ccc(C(=O)NNS(=O)(=O)c2ccc(F)cc2)cc1	14	x	-2	-9	-1	x	x
COc1cc(=O)[nH]c(SC(C)C(=O)Nc2nc3c(s2)CCCC3)n1 (centres undefined)	-19	x	-18	-5	4	x	x
Cc1ccccc1CSCc1nc(N)nc(Nc2ccccc2C)n1	22	17	21	15	0	x	x
SMILES	HSF-1 act	TLR4-MyD88 BLA	HSF1 inh	NOD2 RIPK2 PPI	TLR9-MyD88 inh	TLR4 MyD88 cnf	BLA inh HeLa
CCOc1ccc(C(C)(C)C)cc1S(=O)(=O)N1CCOCC1	4	27*	1	-8	-2	0	-2
CCCCNC(=O)CSc1nc2ccsc2c(=O)n1C1CCN(C(=O)OCC)CC1	13	48*	-1	-4	-4	-4	-7
CCN(C[C@H]1N[C@@](C)(C(=O)OC)[C@H]2C(=O)N(C)C(=O)[C@@H]12)S(=O)(=O)c1ccc(OC)cc1	x	x	x	0	-13	x	x
Oc1sc(C=Nc2ccccc2)c2ccccc12	23	27*	16	-4	14	19	39*
CCOC(=O)C1=C(C)N=c2s/c(=C\c3ccc(OC(C)=O)c(OCC)c3)c(=O)n2C1/C=C/c1ccccc1 (centres undefined)	1	54*	10	9	-7	26*	12
COc1ccccc1NS(=O)(=O)c1cc([N+](=O)[O-])ccc1N/N=C/c1c(C)[nH]c2ccccc12	31	36*	5	17	11	22	45*
Cn1c(=O)c2cc(NC(=O)NCc3ccc(Cl)cc3Cl)ccc2n1Cc1ccc(F)cc1	x	x	x	-13	x	x	x
CCN1CCN(c2ccc(S(=O)(=O)N3CCCCC3)cc2NC(=O)/C=C/c2ccc(Cl)cc2)CC1	x	x	x	4	2	x	x
Cc1ccc(Sc2ncnc3onc(C)c23)c(C)c1	x	-6	x	-9	-6	x	x
Cc1ccccc1N=Nc1c(O)[nH]c2ccccc12	8	x	7	-7	x	x	x
COc1cccc(CC(=O)Nc2nccs2)c1	-1	26*	0	1	-2	-6	6
CCOc1ccc(C2C=C(c3ccccc3)Nc3ncnn32)cc1 (centres undefined)	-3	27*	-2	x	x	24	41*
O=C(NCCCN1CCCC1=O)c1cccc(S(=O)(=O)N2CCN(c3ccc(F)cc3)CC2)c1	0	x	3	-1	2	x	x
Cc1ccc(S(=O)(=O)Nc2cc(C(F)(F)F)ccc2N2CCOCC2)cc1C	-5	70*	-2	-7	6	-1	1
CCOc1ccc(C2C=C(c3ccc(F)cc3)Nc3ncnn32)cc1 (centres undefined)	-7	26*	5	7	7	24	53*

Source: PubChem BioAssay
